# Laboratory results from PubChem BioAssay (NCI).
# This is part of a sample that, as a whole, favours compounds with a hit. Of some 83,000 tested, about 20% had one in any assay.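 Testing used 96-well plates and a 48-hour single-concentration exposure. Example: -40 means 40% of the starting cells died.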 A number with no mark means an inactive call. Active and inactive are the calls of the source. How the source made its calls: active means growth percent below 10; inactive means the rest.
# Experiments:
# Assay in all cases: NCI-60 one-dose screen, 48 h (100 = growth as untreated, 0 = no growth, -100 = all killed)
# Conditions in all cases: 10 µM unless noted
# [1] = tested on: DU-145 prostate
# [2] = tested on: K-562 leukemia
# [3] = tested on: MALME-3M melanoma
# [4] = tested on: MDA-MB-231 breast
# [5] = tested on: RXF 393 renal
# [6] = tested on: SF-268 CNS
# [7] = tested on: SF-295 CNS
# [8] = tested on: SF-539 CNS
# [9] = tested on: UACC-257 melanoma
# [10] = tested on: M14 melanoma
SMILES,growth [1],growth [2],growth [3],growth [4],growth [5],growth [6],growth [7],growth [8],growth [9],growth [10]
CC(C)Cc1cc(CNC(=O)C2[C@H]3CN(C(=O)c4ccccc4)C[C@@H]23)nn1-c1ccccc1 (stereo not given in full),100%,80.9%,86.6%,103%,99.8%,94.4%,101%,96.8%,73.4%,95.5%
C=C1C(=O)O[C@H]2[C@H]1CC/C(COC(=O)N1CCC[C@H]1C(=O)Nc1ccc(OC)c(C(N)=O)c1O)=C\CC[C@@]1(C)O[C@@H]21,39.4%,11.2%,27.3%,46%,-12.7% (active),54.6%,90.1%,-4.09% (active),25.2%,36.5%
CCC1S/C(=N\N=C(/C)c2ccc[nH]2)N(c2ccccc2)C1=O (stereo not given),122%,72.8%,85.5%,100%,91.4%,109%,120%,119%,104%,115%
C=C1C(=O)O[C@H]2[C@H]1CC/C(COC(=O)Nc1nc3ccccc3[nH]1)=C\CC[C@@]1(C)O[C@@H]21,36.3%,13.5%,48.6%,66.1%,30.6%,94.3%,107%,61.1%,76.2%,46.4%
CC(C)(C)CC(C)(C)Cc1ccc(OCCOCC[N+](C)(C)Cc2ccccc2)cc1,53.4%,9.56% (active),-40.2% (active),-26.7% (active),16.5%,20.7%,73.5%,30.9%,2.66% (active),7.33% (active)
COc1ccc(Nc2cc(NC(=O)CNc3cc(OC)c(Cl)c(OC)c3Cl)ncn2)cc1,98.8%,74.1%,106%,69.4%,86.7%,78.3%,76.4%,82%,88%,75.2%
CCOC(=O)NCCc1nc2c([nH]1)c(=O)n(C)c(=O)n2C,107%,119%,99.2%,105%,113%,98.5%,103%,105%,113%,88.8%
CC(C)(C)c1nc2c(s1)c1nc(N)ncc1c1ccc(NS(=O)(=O)c3c(F)cccc3F)c(F)c12,49.9%,66.3%,-31.6% (active),29.2%,13.6%,79.1%,60.7%,79.7%,-13.1% (active),7.08% (active)
OCCNc1nc(NCCO)nc(Nc2ccc(C3=NN(c4ccc(Cl)cc4)C(c4ccc(Cl)cc4)C3)cc2)n1 (stereo not given),51.9%,13.3%,70.1%,63.7%,-26.1% (active),53%,12.2%,36.6%,72.9%,63.9%
COc1ccc2nc(-c3ccc(Cl)cc3)cc(-c3nnc(SC/C(=N/O)c4ccccc4)o3)c2c1,29.7%,20.1%,25.5%,49.6%,5.44% (active),55.3%,36.3%,43.5%,60.1%,25.2%
C=C1C(=O)O[C@H]2[C@H]1CC/C(COC(=O)CCCCC(=O)OC/C1=C/CC[C@@]3(C)O[C@H]3[C@H]3OC(=O)C(=C)[C@@H]3CC1)=C\CC[C@@]1(C)O[C@@H]21,56.2%,9% (active),25.5%,29.5%,-44.1% (active),82.2%,101%,46.5%,81.9%,47.8%
O=C(Nc1nc(-c2ccccc2Cl)cs1)c1cc(-c2ccc(Br)cc2)nc2ccccc12,69.3%,23.5%,75.1%,27.3%,59%,66.4%,34.4%,76.1%,29.5%,62.5%
Cc1nc2sc(C(=O)Nc3ccccc3)c(N)c2cc1C(C)O (stereo not given),18.3%,16.3%,64.2%,51.4%,12.7%,53.4%,21.9%,6.49% (active),64%,16.2%
C=C(C)[C@@H]1CC[C@]2(C(=O)OCCOCCOCC[P+](c3ccccc3)(c3ccccc3)c3ccccc3)CC[C@]3(C)[C@H](CC[C@@H]4[C@@]5(C)CC[C@H](OC(=O)C(Cl)Cl)C(C)(C)[C@@H]5CC[C@]43C)[C@@H]12,15.5%,-20.9% (active),-82.9% (active),-46.7% (active),-81.7% (active),4.59% (active),-82.1% (active),-20.2% (active),-27.9% (active),-80.9% (active)
C=C(C)[C@@H]1CC[C@]2(C(=O)OCCOCCOCC[P+](c3ccccc3)(c3ccccc3)c3ccccc3)CC[C@]3(C)[C@H](CC[C@@H]4[C@@]5(C)CC[C@H](OC(C)=O)C(C)(C)[C@@H]5CC[C@]43C)[C@@H]12,-91.1% (active),-74.3% (active),-85.1% (active),-91.3% (active),-90.4% (active),-74.7% (active),-92% (active),-90.9% (active),-83.4% (active),-83.1% (active)
CC(=O)Nc1c(C(=O)Nc2ccccc2)sc2nc3c(cc12)C(OC(C)=O)CCC3 (stereo not given),105%,72.1%,89.7%,101%,62.1%,97.5%,32.4%,95.8%,64.8%,90.3%
N#CC(C#N)=C1NC(c2ccccc2)=C(c2ccccc2)C(c2ccccc2Cl)=C1C#N,112%,98.1%,108%,110%,121%,109%,101%,108%,75%,106%
CCCCCCCc1n(Cc2ccc3ccccc3c2)c2ccccc2[n+]1Cc1ccc2ccccc2c1,-94.7% (active),-67.3% (active),-67.2% (active),-81.2% (active),-72.1% (active),-74.9% (active),-92% (active),-88.9% (active),-76.5% (active),-72% (active)
CCOC(=O)C1=C(C)n2nc(CC#N)c(C#N)c2NC1c1ccc(CC)cc1 (stereo not given),106%,106%,86.8%,87.5%,107%,99.1%,101%,110%,111%,91.5%

SMILES,growth [1],growth [2],growth [3],growth [4],growth [5],growth [6],growth [7],growth [8],growth [9],growth [10]
CC(C)(C)c1ccc(O)c(Cc2cc(C(C)(C)C)ccc2O)c1,105%,87.1%,104%,88.1%,101%,93.1%,109%,108%,86.6%,92.3%
COc1cc(-c2csc(NC(=O)Nc3ccc(C(F)(F)F)cc3)n2)cc(OC)c1OC,20.8%,7.21% (active),-12.1% (active),-14.3% (active),-4.21% (active),29.1%,-12.4% (active),16%,-18.1% (active),5.54% (active)
COc1ccccc1-c1ccc2nc(NC(=O)Nc3cc(C(F)(F)F)cc(C(F)(F)F)c3)sc2c1,19.5%,5.97% (active),-13% (active),-64.2% (active),-6.71% (active),16.8%,-0.289% (active),5.2% (active),-5.57% (active),16%
O=C1NCc2ccc3c(-c4cccc(Cl)c4)c[nH]c3c21,23.3%,10.6%,65.9%,47.6%,-3.81% (active),52.6%,7.18% (active),-15.8% (active),35.6%,15.9%
O=C1CS/C(=N/c2nnc(-c3ccc(O)cc3)s2)N1,110%,95.6%,101%,109%,125%,108%,93.9%,102%,100%,103%
O=C(Nc1ccc2ncnc(Nc3ccc(F)c(Cl)c3)c2c1)c1ccccc1,36.1%,69.4%,90.4%,79.8%,73.1%,67.1%,82%,78.6%,96.8%,90.1%
CC(=O)OC[C@]12CC[C@@H](c3cn(Cc4ccc(Cn5cc([C@@H]6CC[C@]7(COC(C)=O)CC[C@]8(C)[C@H](CC[C@@H]9[C@@]%10(C)CC[C@H](OC(C)=O)C(C)(C)[C@@H]%10CC[C@]98C)[C@@H]67)nn5)cc4)nn3)[C@@H]1[C@H]1CC[C@@H]3[C@@]4(C)CC[C@H](OC(C)=O)C(C)(C)[C@@H]4CC[C@@]3(C)[C@]1(C)CC2,103%,94.7%,98.8%,96.9%,105%,88.8%,98.8%,98.7%,93.3%,103%
CC1(c2ccccc2Cl)NC(=O)NC1=O (stereo not given),105%,100%,101%,105%,113%,103%,97.1%,99.5%,91%,106%
NS(=O)(=O)c1ccc(-n2ncc(NC(=O)Nc3ccc(S(=O)(=O)Nc4nccs4)cc3)c2-c2ccccc2)cc1,109%,96.1%,97.2%,112%,120%,101%,99.3%,98.2%,104%,95.8%
Cc1nc(C)c(C)nc1C,108%,93.1%,102%,108%,120%,105%,107%,104%,88.1%,101%
CCCCn1c2cc(OCc3cn(-c4ccc(Cl)cc4)nn3)ccc2c2ccnc(C)c21,72.5%,14.4%,53.9%,16.7%,47.6%,74.6%,40.2%,55%,33.6%,40.6%
O=C(CCc1nnc2sc(OCc3ccccc3)nn12)c1nc2ccc([N+](=O)[O-])cc2[nH]1,103%,87.7%,96.1%,95.7%,123%,94.5%,97%,98.4%,106%,102%
O=C(CCCC(=O)Nc1ccc(-n2nnc3cc(Cl)c(Cl)cc32)cc1)Nc1ccc(-n2nnc3cc(Cl)c(Cl)cc32)cc1,33.6%,54.8%,48.2%,49.9%,48.1%,60.8%,53.1%,56.7%,66.5%,68%
CSc1nc(-c2ccco2)c2c(N)[nH]nc2n1,102%,85.6%,119%,99.1%,118%,104%,102%,97.5%,129%,120%
CC(C)(C)c1ccc2oc(=O)n(SC(Cl)(Cl)Cl)c2c1,111%,82.4%,109%,104%,110%,98.2%,97.1%,97.2%,111%,94.4%
CCN1CCC[C@H]1c1cc(O)c2c(c1OC)C[C@H]1C[C@H]3[C@H](N)C(=O)C(C(N)=O)=C(O)[C@@]3(O)C(=O)C1=C2O,1.87% (active),3.76% (active),-16.5% (active),-6.79% (active),-40.4% (active),2.64% (active),0.93% (active),-21% (active),-14.1% (active),-38.8% (active)
NC(=O)c1ccc2nc3c(n2c1)C(=O)C(=O)c1ccccc1-3,-96.3% (active),-28.2% (active),-97.3% (active),-17.3% (active),-96.5% (active),-70.2% (active),-98.7% (active),-98.5% (active),-98.3% (active),-88% (active)
Nc1c(C(=O)Nc2ccccc2Cl)sc2nc3c(cc12)CN(Cc1ccccc1)CC3,94%,99%,75.5%,105%,110%,81.5%,100%,102%,128%,107%
C=C1C(=O)O[C@H]2[C@H]1CC/C(C=Nc1c(N)cc(C(F)(F)F)cc1Br)=C\CC[C@@]1(C)O[C@@H]21,19.3%,-8.9% (active),-8.38% (active),-16% (active),-63.4% (active),27.6%,83.3%,18.6%,34%,-46.3% (active)
